These results are taken from PubChem BioAssay (NCATS).

Assay [1] deals with Cellular tumor antigen p53 (Homo sapiens) (UniProt P04637). In words: Primary qHTS for small molecule compounds that upregulate eGFP-tagged delta133p53alpha (in N-terminal) cells. (AID 2060322).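 For activation: series mostly up to about 56 µM; 0% = DMSO vehicle and 100% = reference activator.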 Note: nearly all actives have a fitted effect of over 75% in size. Note: potency is the fitted concentration of half-maximal effect. The following applies: NCI-H358 eGFP-delta133p53alpha fluorescence, 24 h; activation: stronger effect = higher value. Put shortly:
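NCI-H358 cells pre-induced 24 h with 10 ng/ml doxycycline to express N-terminal eGFP-delta133p53alpha, then dosed 24 h at 37C without doxycycline; fixed, Hoechst-stained, GFP intensity by laser scanning cytometry, normalized to DMSO (0%) and 57.5 uM 5-azacytidine (100%).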
Background: qHTS replaces the single test concentration by a dilution series.

For assay [2], the target named is Aldehyde dehydrogenase, mitochondrial (Homo sapiens) (UniProt P05091). In words: qHTS for Inhibitors of the Aldehyde Dehydrogenase Family (ALDH2) Primary screen (AID 2061308).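 Note: plate controls were vehicle for no effect and reference inhibitor for full effect; nearly all actives have a fitted effect of over 55% in size.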
Assay [3] deals with Retinaldehyde dehydrogenase 3 (Homo sapiens) (UniProt P47895). In words: qHTS for Inhibitors of the Aldehyde Dehydrogenase Family (ALDH1A3) Primary screen (AID 2061315).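 Note: plate controls were DMSO vehicle for no effect and reference inhibitor for full effect.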

Inconclusive results are not listed. A number with no mark means an inactive call. Activity calls are given as the source filed them. Calls come from the whole dose curve; as a rule, active = well fitted curve in the direction sought with a large enough effect; inconclusive = small, poorly fitted or top-dose-only effect, or another doubt; inactive = no such curve, though single readings can be large; an effect the other way counts as inactive or inconclusive. Square brackets hold non-standard residues; d marks the D form. Peptide text beside a SMILES is read from it. dPhe(4-Cl) = N[C@H](Cc1ccc(Cl)cc1)C(=O)O; d2Nal = N[C@H](Cc1ccc2ccccc2c1)C(=O)O; dCit = NC(=O)NCCC[C@@H](N)C(=O)O; d3Pal = N[C@H](Cc1cccnc1)C(=O)O

Chain of Cellular tumor antigen p53 (Homo sapiens) (P04637 whole entry, looked up): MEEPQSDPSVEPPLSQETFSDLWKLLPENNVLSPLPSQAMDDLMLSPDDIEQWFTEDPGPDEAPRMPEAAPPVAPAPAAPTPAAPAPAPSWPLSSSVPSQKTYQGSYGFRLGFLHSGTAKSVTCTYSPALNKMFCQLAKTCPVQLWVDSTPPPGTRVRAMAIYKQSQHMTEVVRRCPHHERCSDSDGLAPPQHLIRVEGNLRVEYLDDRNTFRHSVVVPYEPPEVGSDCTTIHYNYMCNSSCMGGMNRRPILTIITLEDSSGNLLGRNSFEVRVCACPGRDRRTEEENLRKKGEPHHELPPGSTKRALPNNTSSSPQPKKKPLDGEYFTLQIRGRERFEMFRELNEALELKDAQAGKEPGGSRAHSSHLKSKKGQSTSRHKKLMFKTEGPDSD

Take `COc1ccc(/C=C/C(=O)O[C@@H]2[C@@H](OC(C)=O)[C@@H](OC(C)=O)[C@H](O[C@H]3[C@@H]4C=CO[C@@H](O[C@@H]5O[C@H](CO)[C@@H](O)[C@H](O)[C@H]5O)[C@@H]4[C@@]4(CO)O[C@@H]34)O[C@H]2C)cc1O`: the activation in assay [1] was -16%. Besides, the Potency result in assay [2] and in assay [3] was “inactive” throughout.
Regarding `O=C(O)CC(CCc1ccccc1)OC1OC(CO)C(O)C(O)C1O` (stereo unspecified), the activation in assay [1] is 3.57%. The Potency result in assay [2] and in assay [3] was “inactive” each time.
In the case of `CS/C=C/C(=O)O[C@@H]1CCC2=CC(=O)C(=C(C)C)C[C@]2(C)[C@H]1C`, the activation in assay [1] is -1.79%. For the same compound, the Potency entry in assay [2] and in assay [3] was “inactive” throughout.
In the case of `CC(=O)N[C@H](Cc1ccc2ccccc2c1)C(=O)N[C@H](Cc1ccc(Cl)cc1)C(=O)N[C@H](Cc1cccnc1)C(=O)N[C@@H](CO)C(=O)N[C@@H](Cc1ccc(O)cc1)C(=O)N[C@H](CCCNC(N)=O)C(=O)N[C@@H](CC(C)C)C(=O)N[C@@H](CCCN=C(N)N)C(=O)N1CCC[C@H]1C(=O)N[C@H](C)C(N)=O` (Ac-[d2Nal][dPhe(4-Cl)][d3Pal]SY[dCit]LRP[dA]-NH2), the activation in assay [1] is 13%. The Potency entry in assay [2] and in assay [3] was “inactive” throughout.
As for `COc1ncc2cc(C(=O)Nc3cc(C(=O)NCc4cccc(Cl)c4)ccc3Cl)c(=O)[nH]c2n1`, the Potency in assay [1] was 2.69 µM (active). Further, the Potency entry in assay [2] and in assay [3] was “inactive” throughout.
On to `CC12CCC(=O)C=C1C(O)CC1C2C(O)CC2(C)C1CC[C@]2(O)C(=O)CO` (stereo partly specified), for which, in assay [1], the activation is 5.67%. Also, the Potency entry in assay [2] and in assay [3] was “inactive” in each case.
Take `O=C(O)CCCCCC[C@H]1C(=O)NC(=O)N1CC[C@@H](O)C1CCCCC1`: in assay [1], the activation is -1.67%. Besides, the Potency entry in assay [2] and in assay [3] was “inactive” in each case.
`CCC(C)(OC(C)=O)C(=O)O[C@H]1[C@H](OC(C)=O)[C@]2(CO)[C@H](O)[C@H](O)[C@]3(C)C(=CCC4[C@@]5(C)CC[C@H](O[C@@H]6O[C@H](C(=O)O)[C@@H](O)[C@H](O[C@@H]7OC[C@H](O)[C@H](O[C@@H]8OC[C@H](O)[C@H](O)[C@H]8O)[C@H]7O)[C@H]6O[C@@H]6O[C@H](CO)[C@@H](O)[C@H](O)[C@H]6O)C(C)(C)C5CC[C@]43C)[C@@H]2CC1(C)C` (stereo partly specified): the Potency in assay [1] is 3.2 µM (active). Also, the values for the activity change, negative = inhibition in assay [2] and in assay [3] were -13.5% [at 11.2 µM] and 11.4% [at 11.2 µM], respectively.
On to `COCC1OC(OC(C)(C)C2CCC3(C)C=C(C4CCC5C4(C)CC(O)C4OC(C(C)(C)O)CCC45C)CCC3O2)C(NC(C)=O)C(O)C1O` (stereo unspecified), for which the activation in assay [1] is 5.34%. Besides, the Potency result in assay [2] and in assay [3] was “inactive” in each case.
For the compound `CO[C@H]1O[C@@H]2O[C@@]3(C)CCC4[C@H](C)CCC([C@H]1C)[C@]42OO3` (stereo partly specified), the activation in assay [1] was 11.7%. Moreover, the Potency entry in assay [2] and in assay [3] was “inactive” throughout.
As to `CC1(C)CCCC2(C)C(CO)C3CCC2C31` (stereo unspecified), in assay [1], the activation was 24.1%. The Potency result in assay [2] and in assay [3] was “inactive” each time.
With `CN1CCN(C(=O)c2ccc(Nc3nccc(-c4cccs4)n3)cc2Cl)CC1`, in assay [1], the Potency is 30.1 µM (active). Also, the Potency result in assay [2] and in assay [3] was “inactive” each time.
As to `C=C1CCC2[C@](C)(CCC[C@@]2(C)C=O)[C@H]1CC/C(C)=C/CO` (stereo partly specified), the activation in assay [1] was 11.5%. The Potency entry in assay [2] and in assay [3] was “inactive” throughout.
For the compound `COc1ccc(CNC(=O)c2cc(-c3cncc(C)c3)ncc2-c2nccs2)nc1OC`, the activation in assay [1] was 0.477%. Moreover, the Potency result in assay [2] and in assay [3] was “inactive” each time.
Consider `C=C1C(OC(C)=O)CCC2(C)CCC(C(C)(C)O)CC12` (stereo unspecified), for which the activation in assay [1] is -3.05%. Besides, the Potency entry in assay [2] and in assay [3] was “inactive” throughout.
In the case of `O=C(CC1C(=O)Nc2ccccc21)OC[C@H]1O[C@@H](OCCc2ccc(O)cc2)[C@H](O)[C@@H](O)[C@@H]1O` (stereo partly specified), the activation in assay [1] is 0%. Moreover, the Potency entry in assay [2] and in assay [3] was “inactive” each time.
For `C[C@]12CCC[C@](C)(C(=O)O)C1CCC13C=C(CO)C(CCC12)C3` (stereo partly specified), the activation in assay [1] is -24.4%. The Potency entry in assay [2] and in assay [3] was “inactive” in each case.
For `C=C1[C@@H](C2=CC(=O)OC2)CC[C@@]2(O)[C@@H]1CC1[C@H]2CC[C@@H]2C[C@@H](O[C@H]3O[C@@H](C)[C@@H](O[C@@H]4O[C@H](CO[C@@H]5O[C@H](CO)[C@@H](O)[C@H](O)[C@H]5O)[C@@H](O)[C@H](O)[C@H]4O)[C@H](OC)[C@H]3O)CC[C@]12C` (stereo partly specified), the activation in assay [1] was 7.14%. Besides, the Potency entry in assay [2] and in assay [3] was “inactive” throughout.
Take `CC1(C)CCC[C@@]2(C)[C@H]1[C@H](O)C=C(CO)[C@]2(O)CO`: the activation in assay [1] was -1.53%. Further, the Potency result in assay [2] and in assay [3] was “inactive” each time.
On to `CC(=O)N[C@H]1[C@H](O[C@H]2CC[C@@]3(C)C(CC[C@]4(C)C3CC=C3C5CC(C)(C)CC[C@]5(C(=O)O)C(O)C[C@]34C)C2(C)C)O[C@H](CO[C@@H]2O[C@H](C)[C@H](O)[C@H](O)[C@H]2O[C@@H]2OC[C@@H](O)[C@H](O)[C@H]2O)[C@@H](O)[C@@H]1O` (stereo partly specified), for which, in assay [1], the activation is 13.4%. Also, the Potency result in assay [2] and in assay [3] was “inactive” throughout.
Regarding `O=C1CCC=CC1(O)C(=O)OCc1ccccc1O[C@@H]1O[C@H](CO)[C@@H](O)[C@H](O)[C@H]1O` (stereo partly specified), the activation in assay [1] was 15.3%. Further, the Potency result in assay [2] and in assay [3] was “inactive” throughout.
In the case of `CC(C)[C@@H](C(=O)O)N1Cc2c(cc(O)c3c2O[C@]2(C3)[C@H](C)CCC3C(C)(C)[C@H](O)[C@H](O)C[C@@]32C)C1=O` (stereo partly specified), the activation in assay [1] is -16.8%. Besides, the Potency entry in assay [2] and in assay [3] was “inactive” in each case.
